# Laboratory results reported in PubChem BioAssay (NCI).
# The panel holds about 83,000 compounds, 20% with a hit somewhere; the sample as a whole holds those more often.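 Compound tested at a single concentration for 48 hours in 96-well plates; a percent growth value below 10 was scored as active.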 Values without a mark were called inactive. The source made the active and inactive calls.
# Tests used:
# Assay in all cases: NCI-60 one-dose screen, 48 h (100 = growth as untreated, 0 = no growth, -100 = all killed)
# Settings in all cases: 10 µM unless noted
# NCI-H23 lung = system: NCI-H23 lung
# NCI-H226 lung = system: NCI-H226 lung
# NCI-H322M lung = system: NCI-H322M lung
# HOP-62 NSCLC = system: HOP-62 NSCLC
# NCI-H460 lung = system: NCI-H460 lung
# HOP-92 NSCLC = system: HOP-92 NSCLC
# A549/ATCC NSCLC = system: A549/ATCC NSCLC
# 786-0 renal = system: 786-0 renal
# COLO 205 colon = system: COLO 205 colon
# NCI-H522 lung = system: NCI-H522 lung
SMILES,growth (NCI-H23 lung),growth (NCI-H226 lung),growth (NCI-H322M lung) [%],growth (HOP-62 NSCLC),growth (NCI-H460 lung),growth (HOP-92 NSCLC),growth (A549/ATCC NSCLC),growth (786-0 renal),growth (COLO 205 colon),growth (NCI-H522 lung)
Nc1nc(Cl)cc(Cl)n1,95.9%,101%,99,85.2%,106%,113%,81%,103%,96.8%,
COc1cc(OC)c2cc(C(=O)c3ccc(C#N)cc3)c(=O)oc2c1,96.9%,92.2%,92.3,88.6%,107%,107%,99%,84%,117%,93.1%
Cc1onc(-c2c(F)cccc2Cl)c1-c1ncc(-c2ccc(Br)cc2)o1,42.1%,73.1%,61.9,59.3%,4.75% (active),61.3%,41.7%,10.7%,49.6%,41.9%
COC1CC(OC(=O)c2ccc([N+](=O)[O-])cc2)C(COC(=O)c2ccc([N+](=O)[O-])cc2)O1 (stereo not given),105%,88.9%,113,118%,105%,82.8%,103%,105%,112%,118%
S=C=Nc1ccc2ccccc2c1,96.9%,101%,109,98.3%,105%,79%,100%,,111%,97.3%
COc1cccc(C(=O)O)c1OC,109%,89.8%,95.6,89.4%,101%,92.5%,98.1%,96%,101%,87.2%
C/C=C/C1OCC(CC)C(CCC)O1 (stereo not given),113%,111%,111,111%,109%,110%,88%,111%,114%,91.1%
Cc1cccnc1NC1OC(=O)c2ccccc21 (stereo not given),100%,98.6%,96.2,99.7%,105%,119%,96.2%,99.6%,101%,88.6%
CCNc1ccc2ccccc2c1N=Nc1ccc(N=Nc2ccccc2)cc1,99.4%,83.6%,101,102%,84.7%,98.1%,102%,108%,100%,90.2%
CCN(CC)CCN1CNC(=S)NC1,99.2%,-70.2% (active),108,98.8%,114%,96.5%,106%,101%,106%,94.6%
Nc1ccc2ccccc2c1-c1c(N)ccc2ccccc12,41.6%,73.5%,39.7,43%,20.2%,52.9%,19.9%,49.3%,5.44% (active),37.1%
CC(C)(CC(=O)O)CC(=O)O,100%,96.5%,96.7,111%,102%,96.6%,101%,102%,119%,98.5%
O=S(=O)(O)C(C(I)I)S(=O)(=O)O,95.4%,98.7%,107,109%,105%,106%,104%,110%,110%,
O=Cc1ccc(O)c(O)c1,100%,95.9%,104,97.1%,98.9%,84.9%,89.4%,101%,95.4%,
CCOC(=O)c1c[nH][nH]c1=O,93.4%,101%,122,89.2%,106%,111%,125%,94.3%,124%,
O=C1NC(=O)/C(=C\c2ccncc2)N1,102%,99.8%,107,94.2%,102%,85.7%,106%,106%,103%,
C=CC1=NC(C)(C)CC(C)O1 (stereo not given),114%,111%,108,110%,104%,105%,104%,103%,116%,
CC(C)N(C(=O)c1ccccc1)C(C)C,106%,93.6%,114,109%,106%,97.8%,98.8%,106%,114%,
c1cc(CNCCNCc2ccncc2)ccn1,112%,103%,97,103%,116%,97.5%,97.7%,104%,113%,
CC(=O)Nc1ccc(/C=C2\SC(=S)N(/C=C(\C(C)=O)C(N)=O)C2=O)cc1,97.5%,86.2%,102,82.5%,99.4%,68.2%,84.9%,88.1%,92.1%,
CCOc1ccc(C(=O)O)cc1,97.6%,91.9%,108,105%,103%,90.4%,108%,101%,105%,
CCNCC(C)(C)O,99.1%,105%,98,100%,113%,84.4%,96.1%,103%,113%,

SMILES,growth (NCI-H23 lung),growth (NCI-H226 lung),growth (NCI-H322M lung) [%],growth (HOP-62 NSCLC),growth (NCI-H460 lung),growth (HOP-92 NSCLC),growth (A549/ATCC NSCLC),growth (786-0 renal),growth (COLO 205 colon),growth (NCI-H522 lung)
Cc1cc2nc(C)c(C)nc2cc1C,93.7%,84%,118,92.5%,101%,63.8%,101%,103%,98.7%,
C/C(Cc1ccccc1)=N\O,109%,112%,110,118%,107%,84%,103%,102%,116%,
CC1(C)OC(=O)CC1=O,98.6%,76.1%,108,97.9%,104%,81.2%,69%,98.4%,99.6%,
C=CCc1cc(OC)c(O)c(OC)c1,105%,93.8%,124,97.4%,108%,105%,83.9%,102%,105%,
CCCCCCCCCCC(=O)CCCCCCCCCC,102%,103%,109,92.3%,102%,148%,98.4%,99.1%,107%,
Cc1c(Cl)cccc1N=C=S,85%,101%,95.4,88.5%,101%,69.6%,90.4%,101%,117%,
CC(C)C(=O)OCCOc1ccc(C(C)(C)C)cc1,103%,99.4%,101,102%,102%,97.7%,88.4%,101%,108%,
C1=NCCc2ccccc21,93.8%,85.8%,105,89.4%,103%,92.1%,98.5%,103%,101%,
Nc1ccn(C2OC(CO)C(O)C2F)c(=O)n1 (stereo not given),83.7%,101%,,63.5%,70.1%,78.3%,68%,79.9%,65.1%,51.4%
CSc1cnc2ccccc2n1,103%,103%,,84.7%,102%,99.6%,82.8%,107%,116%,80%
FC(F)(F)c1cc(NC2=NCCN=C(Nc3cc(C(F)(F)F)cc(C(F)(F)F)c3)SS2)cc(C(F)(F)F)c1,47.2%,67.9%,90.1,74.8%,40%,0.524% (active),49.1%,70.6%,49.1%,
S=C(Sc1ccc(Cl)cc1)Sc1ccc(Cl)cc1,21.8%,-52.5% (active),106,47.9%,67.1%,-4.66% (active),45.5%,-14.5% (active),-54% (active),
C#CCSc1nnnn1-c1ccccc1,97.9%,82.5%,98,105%,95.4%,50.5%,64%,92%,113%,
CCOC(=O)c1c(C)[nH]c(C)c1C=O,98.8%,99.6%,,86.9%,99.8%,81.9%,67.3%,91.8%,110%,93.7%
O=C(O)CC1=CCCCC1,98.9%,103%,98.7,98.3%,106%,82.8%,98.5%,95.2%,108%,
CCCCCC#CC(=O)O,109%,107%,98.7,98.2%,110%,83.6%,97%,99%,107%,
CC(C)C(C)(C)C(=O)C(C)(C)C(C)(C)C,90.6%,90.5%,,103%,101%,88.3%,93.3%,108%,104%,92.4%
NC(=O)OCCO,99.3%,99.5%,97,105%,110%,102%,99.7%,95%,113%,
CCCCCCCCCCCCCCCCCC(=O)NCCNC(=O)CCCCCCCCCCCCCCCCC,95.2%,107%,72.4,89.8%,98.8%,37.4%,94.5%,91.9%,84.5%,
NC(CCl)=NCC12CC3CC(CC(C3)C1)C2,-7.12% (active),-0.0494% (active),20.1,-66.1% (active),-57.6% (active),-37.6% (active),-47.1% (active),-80.2% (active),-96% (active),
COc1ccc(NNS(=O)(=O)O)cc1,98.3%,95%,116,85.1%,105%,80.3%,95.3%,103%,104%,
NCCCN1CCCC1=O,101%,109%,96.9,112%,113%,105%,91%,105%,111%,

SMILES,growth (NCI-H23 lung),growth (NCI-H226 lung),growth (NCI-H322M lung) [%],growth (HOP-62 NSCLC),growth (NCI-H460 lung),growth (HOP-92 NSCLC),growth (A549/ATCC NSCLC),growth (786-0 renal),growth (COLO 205 colon),growth (NCI-H522 lung)
CC(C)c1ncc([N+](=O)[O-])n1C,103%,102%,126,118%,106%,104%,96.9%,108%,108%,
OC(CBr)CCBr (stereo not given),105%,110%,101,97.2%,102%,102%,90.8%,103%,105%,
NNC(=O)N/N=C1\C(=O)N(c2nccs2)C(=O)C(=O)C1c1nc2ccccc2s1 (stereo not given),95.6%,89.1%,105,81.3%,101%,98.6%,75.8%,118%,98.6%,
O=C(O)c1ccccc1Cc1ccc2c(c1)CCCC2,100%,92.5%,99.2,111%,106%,107%,94.9%,107%,112%,
c1ccc(Oc2c3ccccc3nc3ccccc23)cc1,8.18% (active),47.9%,56.3,16.1%,3.68% (active),8.21% (active),34.1%,1.82% (active),-10.5% (active),
CCOC(=O)CNC(=O)Sc1ccc(C(C)(C)C)cc1,98.1%,87.2%,,122%,102%,138%,109%,102%,119%,69.6%
O=C(c1cccc(C(=O)c2ccc3c4c(cccc24)C(=O)N(c2ccccc2)C3=O)c1)c1ccc2c3c(cccc13)C(=O)N(c1ccccc1)C2=O,82.6%,78.6%,,101%,104%,85.5%,103%,106%,102%,85%
O=C1NCC2CCCC1C2 (stereo not given),105%,,96.8,115%,120%,130%,97.6%,99.5%,119%,90.3%
CC(=O)Nc1ccc(O)c(C)c1,99.8%,95%,,98%,104%,100%,88.1%,105%,109%,93.5%
Clc1ccc(/C=C/c2ccccn2)cc1,91.2%,101%,,94.7%,104%,56.3%,92.2%,98.1%,105%,87.1%
CNc1ccccc1C(=O)N/N=C/C=C/c1ccccc1,39.1%,66.7%,,26.9%,11%,69.3%,30.7%,35.3%,-1.61% (active),-18.1% (active)
NCC(O)C(O)C(O)C(O)CO (stereo not given),98.2%,93.4%,,91.4%,102%,80.7%,78.4%,99.2%,101%,102%
Cc1ccc(S(=O)(=O)NC(=O)NCCSSCCNC(=O)NS(=O)(=O)c2ccc(C)cc2)cc1,102%,91%,,105%,103%,92.2%,100%,104%,129%,94.9%
Clc1ccc(-c2noc(/C=C\c3ccccc3)n2)cc1,101%,93.1%,,106%,109%,99.3%,87.9%,99.4%,105%,87%
CC(c1ccccc1)N1C(=O)CSC1=S (stereo not given),51.2%,83.2%,,59.2%,0.475% (active),47.5%,78.8%,21.2%,1.28% (active),-14.2% (active)
Cc1cc(CC(=O)NCCO)n(CCO)c(=O)c1,101%,105%,,91%,103%,115%,94.1%,108%,104%,93.8%
COC1C(=O)CCC2(CO2)C1(O)C1(C)OC1CCC(C)C (stereo not given),69.5%,85.2%,,71.5%,20.5%,67.5%,56.2%,81.2%,65.9%,62.8%
O=[N+]([O-])c1c(O)c(CNCCCO)cc(CNCCCO)c1O,106%,101%,,106%,119%,90.8%,95.4%,118%,120%,121%
O=C1Nc2ccccc2/C1=C\c1ccccc1O,82.6%,93.2%,,87.9%,98.7%,46.6%,114%,98.8%,124%,61.6%
C/C(=N\Nc1ccc([N+](=O)[O-])cc1[N+](=O)[O-])c1ccc(Br)cc1,103%,96.6%,,108%,99.2%,94.5%,84.8%,99.4%,104%,85.5%
CCOC(=O)/C(C#N)=C\c1c[nH]c2ccccc12,86.5%,79.8%,,80.7%,109%,81.6%,105%,114%,98.7%,70.4%
